Measured values as given in PubChem BioAssay (Tox21).
Records with an inconclusive call do not appear. The source made the active and inactive calls. The call rests on the fitted dose curve; in most records, active means well fitted cell-killing curve with a large enough effect in the repeat runs; inconclusive means weak or mixed curves, or effect the other way; inactive means no such curve, though single readings can be large or run the other way.

Experiment: qHTS assay to identify small molecule antagonists of the progesterone receptor (PR) signaling pathway - cell viability counter screen (AID 1346798); further: nearly all actives have a fitted effect of over 50% in size
Conditions: PR-UAS-bla HEK293T viability, CellTiter-Glo luminescence, 16 h; series mostly up to 92.4 µM; activity change, negative = cytotoxicity: at the top concentration
Source text: National Center for Advancing Translational Sciences [NCATS]
NIH Chemical Genomics Center [NCGC]
U.S. Environmental Protection Agency [EPA]
National Institutes of Environmental Health Sciences [NIEHS]
National Toxicology Program [NTP]
U.S. Food and Drug Administration [FDA]
Progesterone receptor (PR), a nuclear hormone receptor, plays an important role in development, metabolic homeostasis and reproduction. It is activated by the steroid hormone progesterone. Endocrine disrupting chemicals (EDCs) and their interactions with steroid hormone receptors like PR causes disruption of normal endocrine function. To identify the compounds that inhibit PR signaling, a PR-UAS-bla GripTite cell line i.e. PR-UAS-bla HEK293T (Invitrogen, Carlsbad, CA, USA) containing a beta-lactamase reporter gene under the control of an UAS response element was used to screen Tox21 10K compound library. The cytotoxicity of the Tox21 compound library against the PR-bla cell line was tested in parallel by measuring the cell viability using CellTiter-Glo assay in the same wells.
Tox21 Assay Protocol Summary:
PR-UAS-bla HEK293T cells were dispensed at 3,000 cells/4 uL of assay medium containing 2% charcoal stripped FBS per well into black wall/clear-bottom 1536-well plates using a Multidrop Combi (ThermoFisher Scientific, Waltham, MA) dispenser. After the assay plates were incubated at a 37C and 5% CO2 for 4 hr, 23 nL of compounds dissolved in DMSO, positive controls or DMSO only was transferred to the assay plate by a Pintool station (Kalypsys, San Diego, CA), followed by addition of 1 uL of R5020 in assay medium using a Flying Reagent Dispenser (FRD, Aurora Discovery, San Diego, CA). The plates were incubated at 37C and 5% CO2 for 16 hr. Then 1 uL of LiveBLAzer B/G FRET substrate was added using a Flying Reagent Dispenser, the plates were incubated at room temperature for 2 hours, and fluorescence intensity was measured by an Envision plate reader (PerkinElmer, Shelton, CT). For cell viability readout that measures cytotoxicity, 4 uL/well of CellTiter-Glo reagent was added into the assay plates using a FRD. After 30 min incubation at room temperature, the luminescence intensity in the plates was measured using a ViewLux (PerkinElmer) plate reader.
On the % scale 0 is the no-effect control and ±100 the full control effect; potency means the concentration at half of the fitted maximal effect.

Question: With `CC(C)O.CC(C)O.OCCN(CCO)CCO.OCCN(CCO)CCO.[Ti]` as the compound, how does the “activity change, negative = cytotoxicity” value read?
Answer: Its value is -4.84% (inactive).

Question: With `N#C/C(N)=C(/N)C#N` as the compound, how does the “activity change, negative = cytotoxicity” value read?
Answer: The value was -20.6% (inactive).

Question: With `COC(C)(C)CCC[C@H](C)C/C=C/C(C)=C/C(=O)OC(C)C` as the compound, how does the “activity change, negative = cytotoxicity” value read?
Answer: Its value is -0.407% (inactive).

Question: For `C[C@]12CC[C@H]3[C@@H](CCC4=CC(=O)CC[C@@H]43)[C@@H]1CC[C@@H]2OC(=O)CCC1CCCCC1`, which “activity change, negative = cytotoxicity” value is on record?
Answer: The value was 13.6% [at 42.5 µM] (inactive).

Question: With `CC(C)N(C(=O)COc1nnc(C(F)(F)F)s1)c1ccc(F)cc1` as the compound, how does the “activity change, negative = cytotoxicity” value read?
Answer: Its value is -15.4% (inactive).

Question: With `NNC(=O)c1cccnc1` as the compound, how does the “activity change, negative = cytotoxicity” value read?
Answer: The value was -10.2% (inactive).

Question: Which “activity change, negative = cytotoxicity” value does the source give for `C=CCCl` here?
Answer: Its value is -12% (inactive).

Question: With `C=CC(=O)NCNC(=O)C=C` as the compound, how does the “activity change, negative = cytotoxicity” value read?
Answer: The value was 8.29% (inactive).

Question: With `BrCCCCBr` as the compound, how does the “activity change, negative = cytotoxicity” value read?
Answer: Its value is -5.89% (inactive).

Question: With `C=CCOC(C)=O` as the compound, how does the “activity change, negative = cytotoxicity” value read?
Answer: The value was 14.4% (inactive).

Question: For `Nc1nc(=S)[nH][nH]1`, which “activity change, negative = cytotoxicity” value is on record?
Answer: The value was -7.22% (inactive).

Question: For `COP(=O)(OC)O/C(=C/Cl)c1cc(Cl)c(Cl)cc1Cl`, which “activity change, negative = cytotoxicity” value is on record?
Answer: The value was 6.83% (inactive).

Question: With `CCOP(=O)(OCC)SCCSCC` as the compound, how does the Potency read?
Answer: Its Potency is “inactive”.

Question: For `CCC(C)(NC(=O)c1cc(Cl)c(C)c(Cl)c1)C(=O)CCl` (stereo not given), which “activity change, negative = cytotoxicity” value is on record?
Answer: The value was -1.15% (inactive).

Question: Which “activity change, negative = cytotoxicity” value does the source give for `ClP(Cl)(Cl)(Cl)Cl` here?
Answer: Its value is 1.93% (inactive).

Question: Which activity change, negative = cytotoxicity does the source give for `NCC(CC(=O)O)c1ccc(Cl)cc1` (stereo not given) here?
Answer: Its activity change, negative = cytotoxicity is -8.73% [at 0.348 µM] (inactive).

Question: Which “activity change, negative = cytotoxicity” value does the source give for `NCCCNCCCN` here?
Answer: The value was -18% (inactive).

Question: For `CCCCNP(N)(N)=S`, which “activity change, negative = cytotoxicity” value is on record?
Answer: The value was -3.55% (inactive).

Question: Which Potency does the source give for `COC(N)=O` here?
Answer: Its Potency is 43.3 µM (active).

Question: For `N#Cc1ccc(Cl)cc1`, which “activity change, negative = cytotoxicity” value is on record?
Answer: The value was 0.541% (inactive).

Question: For `CC(C)(OO)c1ccccc1`, which “activity change, negative = cytotoxicity” value is on record?
Answer: The value was -0.903% (inactive).

Question: For `CO/C=C(/C(=O)OC)c1ccccc1COc1cccc(C(F)(F)F)n1`, which “activity change, negative = cytotoxicity” value is on record?
Answer: Its value is -11.9% (inactive).

Question: With `ClCC(Br)CBr` (stereo not given) as the compound, how does the “activity change, negative = cytotoxicity” value read?
Answer: Its value is 13.8% (inactive).

Question: With `O=[N+]([O-])c1ccccc1CCl` as the compound, how does the “activity change, negative = cytotoxicity” value read?
Answer: The value was -5.03% (inactive).

Question: With `CCCN(CCC)c1c([N+](=O)[O-])cc(S(C)(=O)=O)cc1[N+](=O)[O-]` as the compound, how does the “activity change, negative = cytotoxicity” value read?
Answer: Its value is 5% (inactive).

Question: Which “activity change, negative = cytotoxicity” value does the source give for `C=CC(=O)OCC(C)O` (stereo not given) here?
Answer: Its value is 1.73% (inactive).

Question: Which “activity change, negative = cytotoxicity” value does the source give for `CC1(C)[C@H](C=C(Cl)Cl)[C@@H]1C(=O)O[C@@H](C#N)c1cccc(Oc2ccccc2)c1` here?
Answer: The value was 8.67% (inactive).

Question: For `CCOP(=S)(OCC)Oc1cc(Cl)c(Br)cc1Cl`, which “activity change, negative = cytotoxicity” value is on record?
Answer: The value was 2.24% (inactive).

Question: Which “activity change, negative = cytotoxicity” value does the source give for `N#CCc1ccccc1` here?
Answer: The value was 6.59% (inactive).

Question: Which “activity change, negative = cytotoxicity” value does the source give for `Cn1sc(Cl)cc1=O` here?
Answer: Its value is 2.73% (inactive).

Question: Which “activity change, negative = cytotoxicity” value does the source give for `O=S(=O)(O)C(F)(F)C(F)(F)C(F)(F)C(F)(F)F` here?
Answer: Its value is 3.75% (inactive).

Question: With `COc1nn(C(=O)NS(=O)(=O)c2ccccc2OC(F)(F)F)c(=O)n1C` as the compound, how does the “activity change, negative = cytotoxicity” value read?
Answer: The value was 7.55% (inactive).

Question: For `CCc1ccc(C(=O)NN(C(=O)c2cc(C)cc(C)c2)C(C)(C)C)cc1`, which “activity change, negative = cytotoxicity” value is on record?
Answer: The value was 22.5% (inactive).

Question: With `O=C(OC1CCCCC1)c1ccccc1C(=O)OC1CCCCC1` as the compound, how does the “activity change, negative = cytotoxicity” value read?
Answer: Its value is -2.88% (inactive).

Question: For `O=C(NCc1cccnc1)Nc1ccc([N+](=O)[O-])cc1`, which Potency is on record?
Answer: Its Potency is 24.3 µM (active).

Question: With `CC(O)(CS(=O)(=O)c1ccc(F)cc1)C(=O)Nc1ccc(C#N)c(C(F)(F)F)c1` (stereo not given) as the compound, how does the “activity change, negative = cytotoxicity” value read?
Answer: The value was -28.3% [at 42.5 µM] (inactive).

Question: Which “activity change, negative = cytotoxicity” value does the source give for `Clc1cc(C(Cl)(Cl)Cl)cnc1Cl` here?
Answer: The value was 7.44% (inactive).

Question: With `ClC=C(Cl)Cl` as the compound, how does the “activity change, negative = cytotoxicity” value read?
Answer: Its value is 0.0221% (inactive).

Question: Which “activity change, negative = cytotoxicity” value does the source give for `CNC(C)Cc1ccccc1OC` (stereo not given) here?
Answer: Its value is -18% [at 42.5 µM] (inactive).

Question: With `Cl/C=C\Cl` as the compound, how does the “activity change, negative = cytotoxicity” value read?
Answer: The value was 24% (inactive).
